Drawing on PubChem BioAssay AID485273 (Sanford-Burnham Center for Chemical Genomics, 2010), this text covers inhibition for 59 molecules.

Screen size: about 330,000 compounds; about 1,500 (0.45%) were called active. The list comes from a sample in which actives are over-represented; it also holds similar structures and randomly drawn compounds. Values without a mark were called inactive. Rule as the data show it: active = inhibition above about 45% (passing the limit was not always enough); inconclusive = no clear call, values can overlap the other calls.

The target of the test is Ubiquitin-conjugating enzyme E2 N (Homo sapiens) (UniProt P61088). Briefly: UBC13 polyubiquitin chain formation inhibitors, primary screen, biochemical, TR-FRET, uHTS (AID 485273). The conditions noted are these: at 20 µM, hits give high values. (In general: In TR-FRET formats the signal depends on donor and acceptor labels being close together.)
Sequence of Ubiquitin-conjugating enzyme E2 N (Homo sapiens) (P61088 whole entry, looked up): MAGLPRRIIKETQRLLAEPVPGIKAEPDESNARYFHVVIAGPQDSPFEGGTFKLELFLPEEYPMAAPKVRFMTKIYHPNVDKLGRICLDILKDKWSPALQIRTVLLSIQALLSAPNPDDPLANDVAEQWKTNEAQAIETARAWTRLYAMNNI
The inhibition is the drop in the measured response relative to a control, in per cent. As to `CN(C)CCN(C(=O)CN1C(=O)c2ccccc2C1=O)c1nc2cc3c(cc2s1)OCCO3`, the inhibition was 6.7%.
To `CCC(C(=O)NC1CCCC1)N(C(=O)c1snc(C(N)=O)c1N)c1ccc2c(c1)OCCO2` (centres undefined) belongs 86.7% (active); to `Cc1nn(CCCC(=O)NCc2ccccc2Cl)c(=O)c2nccn12`, -2.4%.
As for `O=C(CCN1C(=O)C2CCCCC2C1=O)Nc1ccc(OC(F)F)cc1` (centres undefined), the figure is 1.3%; as for `c1ccc(CCC2=NCCn3cccc32)cc1`, -3.6%; as for `COC(=O)[C@@H](Cc1ccccc1)NC(=O)NCCc1ccccc1`, 6.5%.
To `CC[C@@H](C)[C@@H]1CN([C@@H](C)CN2CCC[C@H]2CN2C(N)=NC[C@H]2C(C)C)C(=N)N1CCc1ccc(Cl)c(Cl)c1` belongs 50.1% (active); to `CC(C)(C)c1ccc(S(=O)(=O)N2CCN(C(=O)c3ccc4c(c3)C(=O)N(Cc3ccncc3)C4=O)CC2)cc1`, 6.4%; to `COc1ccnc2c1c(=O)n(Cc1cccc(F)c1)c(=O)n2C`, 48.2% (active).
In the case of `CC(c1ccco1)N(C(=O)COc1ccccc1[N+](=O)[O-])c1ccccn1` (centres undefined), the inhibition was -13.5%.
Consider `COC(=O)c1cc(N2CCNCC2)nc2ccccc12`, for which the inhibition was 17.5%.
To `C=CCN1C(=O)C(Cc2ccc(OCC)cc2)SC1=Nc1ccc(C(=O)O)cc1` (centres undefined) belongs 7.8%.
As to `CCN(CC)C(=O)N(CC)Cc1ccccc1`, the inhibition is 6.4%.
To `NCC(=O)c1cccc2ccc[n+]([O-])c12` belongs -7.7%.
On to `N#CCc1ccc(NC(=O)c2ccccc2C(=O)Nc2ccc(CC#N)cc2)cc1`, for which the inhibition was 2.2%.
To `FC(F)(F)c1cccc(Nc2ncnc3ccccc23)c1` belongs 11.1%; to `CN(C)c1ccnc2sc3c(=O)n(Cc4ccccc4)cnc3c12`, 48% (active); to `C#CCOCCOCCOCCNc1nc(N2CCN(C(=O)[C@H](CCCN=C(N)N)n3cc(C(N)[C@@H](C)CC)nn3)CC2)nc(N2CCN(C(=O)[C@H](CO)n3cc([C@@H](N)C(C)C)nn3)CC2)n1` (some centres undefined), 33.1%.
Take `O=C(CN1CCN(c2ccc(F)cc2)CC1)Nc1cccc(C(F)(F)F)c1`: the inhibition was -4.5%.
With `O=C(NCC(=O)N(c1ccccc1)C(C(=O)NCC1CCCO1)c1ccccc1)c1cccs1` (centres undefined), the inhibition is -2.5%.
Turning to `CCOc1cc(C(C(=O)NCC2CCCO2)N(C(=O)Cn2nnc3ccccc32)c2cccc(OC)c2)ccc1O` (centres undefined), the inhibition is 4%.
In the case of `CCOc1ccc(N(CC(=O)NCCc2ccc(OC)cc2)S(C)(=O)=O)cc1`, the inhibition was 3.8%.
`O=C(NCC(=O)N(Cc1cccs1)C(C(=O)NC1CCCCC1)c1ccco1)c1cccs1` (centres undefined): the inhibition was -5.1%.
As for `CC1CN(C(=O)CCC(=O)NCc2cccnc2)c2ccccc2O1` (centres undefined), the figure is 2.3%; as for `CCC(C(=O)NC1CCCCC1)N(C(=O)c1snc(C(N)=O)c1N)c1ccc(OC)cc1OC` (centres undefined), 14.4%; as for `Cc1ccc2c(C)c(C(=O)N3CCC(N4CCC(C(=O)NC5CC5)CC4)CC3)oc2c1`, -16.4%.
To `O=C(CCCCCn1c(=O)[nH]c2ccccc2c1=O)NCCc1c[nH]c2ccccc12` belongs 58.3% (active); to `CC(C)(c1ccccc1)c1ccc(OCCN)cc1`, 16.7%; to `CC(C)(C)CN1C(=O)C(=O)NC[C@H]1Cc1cccc2ccccc12`, 4%.
As for `CCOc1cc(S(=O)(=O)NC2CC(C)(C)NC(C)(C)C2)ccc1F`, the figure is 7.3%; as for `C=CCn1c(Oc2ccc(C(=O)OC)cc2)nc2c1c(=O)n(C)c(=O)n2C`, -13%; as for `CCOC(=O)c1ccc(Nc2cc3ccccc3c(=O)[nH]2)cc1`, -38.5%.
For the molecule `O=C(Nc1ccc([N+](=O)[O-])cc1)OCCc1ccccn1`, the inhibition is -7.9%.
As to `O=C(c1ccccc1)N1CCN(C(=O)c2cc3nc(-c4ccccc4)cc(C(F)(F)F)n3n2)CC1`, the inhibition was 2.2%.
`O=C(O)c1ccc(F)c(S(=O)(=O)Nc2ccccc2)c1`: the inhibition is 4%.
To `COc1ccc(S(=O)(=O)N2CCC(C(=O)OCC(=O)c3ccccc3)CC2)cc1[N+](=O)[O-]` belongs -5.5%; to `S=C(c1ccc(-c2ccccc2)o1)N1CCCCC1`, -13.9%.
Take `CC(Oc1ccccc1)C(=O)Nc1oc(-c2ccco2)c(-c2ccco2)c1C#N` (centres undefined): the inhibition is -15.8%.
As for `O=C(Nc1ccon1)c1nc[nH]c1C(=O)NCc1ccccc1`, the figure is -4.8%; as for `O=c1cc(CO)oc(C(Nc2cccc([N+](=O)[O-])c2)c2ccccn2)c1O` (centres undefined), 94.8% (active).
To `COc1cccc(CNS(=O)(=O)c2cc3c(cc2C)n(C)c(=O)c(=O)n3C)c1` belongs 20%; to `CCN(CC(=O)Nc1ccc(OC)cc1)C(=O)c1ccc(Cl)c(S(=O)(=O)N2CCCC2)c1`, 8.9%; to `CCN(CC(=O)NCc1cccs1)C(=O)c1ccc(OC)c(S(=O)(=O)N2CCOCC2)c1`, -0.3%.
To `CCc1ccc(NC(=O)C(C)OC(=O)/C=C/c2cccc([N+](=O)[O-])c2)cc1` (centres undefined) belongs -15.4%; to `Cc1ccc(NC(=O)c2cnc(SCC(=O)NCC3CCCO3)n(C)c2=O)cc1` (centres undefined), 93.1% (active).
As to `CCN1CCN(CCNC(=O)c2ccc(/C=C3/Sc4ccccc4N(Cc4cccc(C)c4)C3=O)cc2)CC1`, the inhibition was 50.8% (active).
To `CN(c1ccccn1)c1ncnc2[nH]ncc12` belongs 5.9%; to `Cc1ccccc1OCC(O)CN1CCN(c2ccccn2)CC1` (centres undefined), 0.6%; to `O=C(NCCc1ccc(F)cc1)c1ccc2nccnc2c1`, -9.4%.
To `C#CCOCCOCCOCCNc1nc(N2CCN(C(=O)CCCCCCCCCCNC(=O)[C@H]([C@@H](C)CC)n3cc(CCCCN=C(N)N)nn3)CC2)nc(N2CCN(C(=O)CCCCCCCCCCNC(=O)[C@H](CO)n3cc(CCCSC)nn3)CC2)n1` belongs 121% (active).
For the molecule `Cc1sc2ncnc(N3CCC(C(=O)Nc4ccc(F)cc4Cl)CC3)c2c1C`, the inhibition is 17.7%.
As for `CCOC(=O)c1cccc(NS(=O)(=O)c2c(C(=O)N3CCCCCC3)c(C)n(C)c2C)c1`, the figure is 46.1% (active); as for `COc1ccc(C(CNC(=O)c2ccc(NS(=O)(=O)c3ccc(F)c(C)c3)cc2)N(C)C)cc1` (centres undefined), 40.3%.
To `COCCn1c(SCC(=O)Nc2ccccc2F)nc2c(c1=O)SCC2` belongs -6.9%; to `COc1ccc(-c2sc3ccc(OC)cc3c2C#Cc2ccccn2)cc1`, 29.9%; to `C#CCOCCOCCOCCNc1nc(N2CCN(C(=O)[C@H](C(C)C)n3cc(CCO)nn3)CC2)nc(N2CCN(C(=O)[C@H](C(C)C)n3cc(CCO)nn3)CC2)n1`, -11.8%.
To `COC(=O)c1ccccc1NC(=O)C1CCN(C(=O)N2CCOc3ccccc32)CC1` belongs 6.2%; to `Cc1ccc(-c2noc(CCC(=O)Nc3ccccc3N3CCN(C)CC3)n2)cc1`, 71.9% (active); to `C#CCOCCOCCOCCNc1nc(N2CCN(C(=O)CCCCCCCCCCNC(=O)Cn3cc(CCCCCN)nn3)CC2)nc(N2CCN(C(=O)CCCCCCCCCCNC(=O)[C@H](CO)n3cc(CCCSC)nn3)CC2)n1`, 128% (active).
